# From PubChem BioAssay AID624483 (NMMLSC, 2012)
# The whole screen tested about 360,000 compounds, of which about 11,000 (3.1%) were called active. Not shown: some 2% with an inconclusive outcome. What follows is part of a selection rich in actives, with near analogues and random picks from the rest. Unmarked numbers belong to inactive results. Rule as the data show it: active = fluorescence intensity above about 16000; inconclusive = no clear call, values can overlap the other calls; inactive = below that.
# Assay: counter-screen for toxin protease inhibitors: compound fluorescence, primary screen, artefact control for toxin protease inhibitor project, biochemical, multiplex microsphere, HTS (AID 624483)
# Conditions: compound autofluorescence counterscreen, microsphere flow cytometry; active compounds read high
row,SMILES,fluorescence intensity
1,CCNC(=O)C1(C)CCCN(C(=O)c2c(C)noc2C)C1 (stereo unspecified),2990
2,COc1ccccc1N1CCN(Cc2ccc(OC)c3ccccc23)CC1,21400 (active)
3,COc1ccc(C2=NOC(C(=O)NCc3ccco3)C2)cc1OC (stereo unspecified),21200 (active)
4,CC12CCC(C(=O)N(CCC#N)CCC#N)(CC1=O)C2(C)C (stereo unspecified),20400 (active)
5,NC(c1ccccc1)c1csc(NC(=O)Nc2cccc(C(F)(F)F)c2)n1 (stereo unspecified),3690
6,Cc1cc(C)c(C)c(S(=O)(=O)Nc2cccnc2)c1C,6330
7,c1ccc(-c2nnc(SCc3nc4ccccc4[nH]3)o2)cc1,18800 (active)
8,CN(c1cccc(NC(=O)c2ccc(CN3CCc4ccccc4C3)cc2)c1)S(C)(=O)=O,3600
9,O=C(NCc1cccc(C(F)(F)F)c1)c1ccc2sc(COCCO)nc2c1,3760
10,O=C(Nc1ccc(S(=O)(=O)N2CCc3ccccc3C2)cc1)c1ccccc1,22600 (active)
11,CC(C)Cn1c(CN(Cc2ccccc2)Cc2ccccc2)nc2c1c(=O)n(C)c(=O)n2C,5910
12,Cc1c(C(=O)NCC2CC2)sc(=O)n1Cc1cccc(F)c1,5240
13,CCOc1ccc(NC(=O)CCS(=O)(=O)c2ccc3c(c2)CCCN3C(=O)CC)cc1,10500
14,O=S(=O)(NCc1cccnc1)c1ccc(Br)s1,23300 (active)
15,CCCNC(=O)c1cc(C2CCCCN2S(=O)(=O)c2cn(C)cn2)on1 (stereo unspecified),3300
16,O=c1[nH]c(CN2CCOCC2)nc2scc(-c3ccccc3)c12,4340
17,O=c1c2ccccc2nc(CBr)n1-c1ccc(Cl)cc1,3850
18,Cc1ccccc1S(=O)(=O)NC(=O)C1(C)CCN1C(=O)C1(c2ccccc2)CCCC1 (stereo unspecified),2830
19,O=[N+]([O-])c1ccc(C2C3C(c4ccccc4)=NC4(CCCCC4)N32)cc1 (stereo unspecified),7680
20,CNc1cnc(-c2cc(OC)c(OC)c(OC)c2)cn1,3800
21,Cc1ccc(NC(=O)CSc2nnc(-c3cnccn3)n2Cc2ccco2)cc1C,3350
22,CC(=O)Nc1cccc(Nc2ccc(C#N)cc2)c1,6880
23,O=C(OC1CC2CC1[C@H]1CCCCN1C2=O)N1CCOCC1 (stereo partly specified),5270

row,SMILES,fluorescence intensity
1,CCCCn1c(N)c(N(CC)C(=O)/C=C/c2ccco2)c(=O)[nH]c1=O,3280
2,COc1ccc(CCn2c(O)c(C=NC3CC3)c(=O)[nH]c2=O)cc1OC,3180
3,COc1cc(C(O)c2nc(-c3cnn(C)c3)cs2)ccc1F (stereo unspecified),3800
4,COc1cccc(-c2cc3nc(NCc4ccccc4OC)n(C)c(=O)c3s2)c1,2860
5,CCn1c(CC(=O)Nc2ccccc2)nnc1SCC(=O)N1CCOCC1,6500
6,COC(=O)Cc1cc(=O)oc2c(C)c(O)ccc12,19200 (active)
7,COc1ccc(NC(=O)C2CCN(S(=O)(=O)c3ccc4[nH]c(=O)oc4c3)CC2)c(OC)c1,4520
8,O=C(/C=C/[C@H]1O[C@@H](n2ccc(=O)[nH]c2=O)[C@H](O)[C@@H]1O)NCc1ccccn1,4540
9,Cc1ccccc1CCN(CC(=O)NC1CCCCC1)C(=O)c1csnn1,4280
10,C=CCn1c(SCC(=O)c2ccc(Br)cc2)nnc1C(C)NC(=O)Cc1ccc(OC)cc1 (stereo unspecified),23200 (active)
11,O=C(N1CCOCC1)N(Cc1ccccc1)c1ccccn1,3710
12,CCOC(=O)[C@]12CCC=C1N(Cc1ccccc1)C(=O)[C@H](CC(=O)N1CCCC1)C2,5780
13,C=CCC[C@@H](CCCCC)OC(=O)/C=C/[C@@H](O)[C@H](O)C[C@H](O)CC=C,6190
14,Cc1ccccc1S(=O)(=O)NC(=O)C1(C)CCN1C(=O)C1(c2ccc(Cl)cc2)CC1 (stereo unspecified),4140
15,Cc1c(C=O)c2ccccc2n1CC(=O)O,4440
16,Cc1ccc2[nH]c(=O)c(CN(CC3COCCO3)C(=O)Nc3ccccc3C)cc2c1 (stereo unspecified),3250
17,CCCCN(CC)C(=O)CN(C)S(=O)(=O)c1cccc2nsnc12,6470
18,O=C1Cc2ccccc2Sc2ccc(Cl)cc21,6230
19,OC(c1ccccc1)c1nc(-c2cnc3ccccc3c2)cs1 (stereo unspecified),3830
20,O=C1c2ccccc2C(c2nc3ccccc3[nH]2)N1c1ccccc1 (stereo unspecified),6040
21,CC1(C)CC(=O)C=C(NC2CC(C)(C)NC(C)(C)C2)C1,11500
22,COc1ccc(-n2c(C)cc(C(=O)COC(=O)c3cc(OC)c(OC)cc3NC(=O)c3cccs3)c2C)cc1,2450
23,Cc1nn(CC2CC2)c(=O)n1N(C)c1ncc(C(F)(F)F)cc1Cl,4280
